Results filed as inconclusive are left out. Entries that show only a call come without a potency. Active and inactive are the calls of the source. Calls follow the shape of the dose curve; as a rule, active = well fitted cell-killing curve with a large enough effect; inconclusive = small, poorly fitted or top-dose-only effect; inactive = flat fitted curve, though single readings scatter.
experiment: Quantitative highthroughput screen to assess conditional lethalithy of P12 Ichikawa cells grown in Human Plasma-Like Medium with dialyzed fetal bovine serum (HPLM+ds) (AID 1963879); settings: ATP luminescence, 48 h; Potency: viability; series mostly up to 45.8 µM; also: nearly all actives have a fitted effect of over 35% in size
Summary of the method: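 Each medium arm—HPLM with 10% dialyzed FBS, or RPMI1640 with 5 mM glucose and 10% untreated or dialyzed FBS—was screened against an 11-point, 3-fold compound titration for 48 h at 37 °C, with CellTiter-Glo luminescence as endpoint.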
Potency is read from the fitted curve at half-maximal effect.

SMILES | Potency
Cn1c(=O)n(-c2ccc(C(C)(C)C#N)cc2)c2c3cc(-c4cnc5ccccc5c4)ccc3ncc21 | 1050 nM (active)
CCN(CC)Cc1ccc2cc(COC(=O)Nc3ccc(C(=O)NO)cc3)ccc2c1 | 2350 nM (active)
Cn1cc(C[C@@H](N)C(=O)O)c2ccccc21 | inactive
Cc1ccn(-c2ccc(-c3ncco3)cc2)c(=O)c1-c1ccc2nc(N)ncc2c1 | inactive
COCCNCCCn1c(C(=O)CF)c(-c2ccc(C)cc2)c2c(N)ncnc21 | inactive
COc1ncc(-c2ccc3c(Nc4cc(Oc5cc(F)cc(F)c5)cc(C(=O)O)c4)c(S(=O)(=O)NC4CC4)cnc3c2)c(OC)n1 | inactive
O=C(c1ccc(F)cc1)C1CCN(CCn2c(=O)[nH]c3ccccc3c2=O)CC1 | inactive
NS(=O)(=O)c1ccc(Nc2nc(OCC3CCCCC3)c3[nH]cnc3n2)cc1 | 46.9 nM (active)
Cc1ccc(C(=O)Nc2cccc(C(F)(F)F)c2)cc1Nc1nc(-c2cccnc2)nc2c1cnn2C | inactive
NCCc1ccc(O)c(O)c1 | inactive
CC(C)c1ccc2c(c1)c(SC(C)(C)C)c(CC(C)(C)C(=O)O)n2Cc1ccc(Cl)cc1 | inactive
CCN(CCO)CCCOc1ccc2c(Nc3cc(CC(=O)Nc4cccc(F)c4)[nH]n3)ncnc2c1 | 166 nM (active)
CCC(c1ccc(O)cc1)C(CC)c1ccc(O)cc1 (stereo not given) | inactive
Cc1ccc(C(=O)c2cc(O)c(O)c([N+](=O)[O-])c2)cc1 | inactive
CCOC(=O)[C@@H](N)CCC(=O)N[C@@H](CSCc1ccccc1)C(=O)N[C@@H](C(=O)OCC)c1ccccc1 | inactive

From PubChem BioAssay (NCATS)
